# Reference: the supplement of paper PMC11634586
# Unmarked numbers belong to inactive results.
# Tested on: NCI-H1688
# Assay: inhibition of cell viability relative to untreated control (fraction); higher = stronger growth inhibition, active = 0.5 or more
# Conditions: 30 µM; 24 h
# Summary of the method: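 After seeding at 3 × 10^3 cells/well in 96-well plates and a 24 h wait, NCI-H1688 small cell lung cancer cells received a natural compound library (TargetMol) at 30 µM for 24 h, kept at 37°C with 5% CO2. Triplicate readings of Cell Counting Kit-8 absorbance at 450 nm measured viability. Each value is the inhibition of cell viability as a fraction, derived from viability normalised to untreated cells.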
row,SMILES,inhibition of cell viability
1,C=CC[C@@H]1/C=C(\C)C[C@H](C)C[C@H](OC)[C@H]2O[C@@](O)(C(=O)C(=O)N3CCCC[C@H]3C(=O)O[C@H](/C(C)=C/[C@@H]3CC[C@@H](O)[C@H](OC)C3)[C@H](C)[C@@H](O)CC1=O)[C@H](C)C[C@@H]2OC [Tacrolimus (FK506)],0.0216
2,c1coc(CNc2ncnc3[nH]cnc23)c1 [Kinetin],0.00365
3,O=C(O)C(O)Cc1ccc(O)c(O)c1 (stereo unspecified) [Sodium Danshensu],-0.0463
4,C/C=C\c1ccc(OC)cc1 [cis-Anethol],-0.182
5,C[n+]1cccc(C(=O)[O-])c1 [Trigonelline],-0.0163
6,CC[C@@]1(O)C(=O)OCc2c1cc1n(c2=O)Cc2cc3cc(O)ccc3nc2-1 [Hydroxy Camptothecine],0.97 (active)
7,NC(=O)NC1NC(=O)NC1=O (stereo unspecified) [Allantoin],0.00777
8,C/C=C(/C)C(=O)O[C@H]1[C@H](OC(C)=O)[C@@]2(CO)C(CC1(C)C)C1=CCC3[C@@]4(C)CCC(O[C@@H]5O[C@H](C(=O)O)[C@@H](O[C@@H]6O[C@H](CO)[C@@H](O)[C@H](O)[C@H]6O)[C@H](O)[C@H]5O[C@@H]5O[C@H](CO)[C@@H](O)[C@H](O)[C@H]5O)[C@](C)(CO)C4CC[C@@]3(C)[C@]1(C)C[C@H]2O.C/C=C(\C)C(=O)O[C@H]1[C@H](OC(C)=O)[C@@]2(CO)C(CC1(C)C)C1=CCC3[C@@]4(C)CCC(O[C@@H]5O[C@H](C(=O)O)[C@@H](O[C@@H]6O[C@H](CO)[C@@H](O)[C@H](O)[C@H]6O)[C@H](O)[C@H]5O[C@@H]5O[C@H](CO)[C@@H](O)[C@H](O)[C@H]5O)[C@](C)(CO)C4CC[C@@]3(C)[C@]1(C)C[C@H]2O (stereo partly specified) [Escin],0.982 (active)
9,Nc1nc(=O)c2nc(CNc3ccc(C(=O)N[C@@H](CCC(=O)O)C(=O)O)cc3)cnc2[nH]1 [Folic acid],-0.206
10,CC(C)[C@H](NC(=O)[C@H](CC(=O)O)NC(=O)[C@H](CCCCN)NC(=O)[C@@H](N)CCCN=C(N)N)C(=O)N[C@@H](Cc1ccc(O)cc1)C(=O)O [Thymopentin],0.0248
11,C[C@@H]1O[C@@H](OC[C@H]2O[C@@H](Oc3c(-c4ccc(O)c(O)c4)oc4cc(O)cc(O)c4c3=O)[C@H](O)[C@@H](O)[C@@H]2O)[C@H](O)[C@H](O)[C@H]1O [Rutin],0.272
12,CC(C)=CCC[C@](C)(O[C@@H]1O[C@H](CO)[C@@H](O)[C@H](O)[C@H]1O)[C@H]1CC[C@]2(C)[C@@H]1[C@H](O)C[C@@H]1[C@@]3(C)CC[C@H](O)C(C)(C)[C@@H]3[C@@H](O[C@@H]3O[C@H](CO)[C@@H](O)[C@H](O)[C@H]3O)C[C@]12C [Ginsenoside Rg1],-0.0362
13,COc1cc(C2Oc3cc([C@H]4Oc5cc(O)cc(O)c5C(=O)[C@@H]4O)ccc3OC2CO)ccc1O (stereo partly specified) [Silymarin],0.221
14,Cc1cccc2c3c(ccc12)C1=C(C(=O)C3=O)[C@@H](C)CO1 [Dihydrotanshinone I],0.992 (active)
15,C[C@@H]1O[C@@H](OC[C@H]2O[C@@H](Oc3c(-c4ccc(OCCO)c(OCCO)c4)oc4cc(OCCO)cc(O)c4c3=O)[C@H](O)[C@@H](O)[C@@H]2O)[C@H](O)[C@H](O)[C@H]1O [Troxerutin],-0.145
16,COc1ccc(-c2coc3cc(O)cc(O)c3c2=O)cc1 [Biochanin A],-0.0526
17,O=c1c2cc(O)c(O)cc2oc2cc(O)c([C@@H]3O[C@H](CO)[C@@H](O)[C@H](O)[C@H]3O)c(O)c12 [Mangiferin],-0.186
18,CC(=O)[C@H]1CC[C@H]2[C@@H]3CCC4=CC(=O)CC[C@]4(C)[C@H]3CC[C@]12C [Progesterone],-0.156
19,O=c1c(-c2ccc(O[C@@H]3O[C@H](CO)[C@@H](O)[C@H](O)[C@H]3O)cc2)coc2cc(O)cc(O)c12 [Sophoricoside],0.495
20,COc1ccc(CC(=O)O)cc1OC [Homoveratrumic acid],0.0253
21,COc1c(C)c2c(c(O)c1C/C=C(\C)CCC(=O)O)C(=O)OC2 [Mycophenolic acid],0.841 (active)
